± gives the standard deviation of the averaged measurements.
What was measured:
DLD1 [1] = test: cell viability (CellTiter-Glo) relative to plate median (fraction of plate median); higher = more viable cells; settings: 5 µM; treatment time 24 h; reporter: 7TFP
Procedure, shortened: (§1)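 Colorectal cancer cell lines stably carrying lentiviral TCF/Wnt firefly luciferase reporters (7TFP or TCF4/Wnt) were plated in 384-well plates and, 24 h later, given library compounds at a final 5 µM for 24 h. Firefly luciferase or CellTiterGlo luminescence was read on parallel plates with a Tecan F500 reader. Each well's signal was normalised to the plate median in webcellHTS2 (additive, without log transformation). Values are the mean of two independent replicates.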

HCT116 = test: as above; settings: 5 µM; treatment time 24 h; reporter: TCF4/Wnt
Procedure, shortened: as §1

SW480 [2] = test: as above; settings: 5 µM; treatment time 24 h; reporter: 7TFP
Procedure, shortened: as §1

DLD1 [3] = test: TCF/Wnt firefly luciferase reporter signal relative to plate median (fraction of plate median); higher = higher Wnt reporter signal; settings: 5 µM; treatment time 24 h; reporter: 7TFP
Procedure, shortened: as §1

SW480 [4] = test: as above; settings: 5 µM; treatment time 24 h; reporter: 7TFP
Procedure, shortened: as §1

Row | Structure (SMILES) | cell viability (DLD1 [1]) | cell viability (HCT116) | cell viability (SW480 [2]) | TCF/Wnt firefly luciferase reporter signal (DLD1 [3]) | TCF/Wnt firefly luciferase reporter signal (SW480 [4])
1 | O=C1CC(c2ccc(O)c(O)c2)Oc2cc(O)cc(O)c21 (stereo not given) | 1.04 ± 0.14 | 1.08 ± 0.057 | 0.973 ± 0.095 | 0.912 ± 0.011 | 0.862 ± 0.0014
2 | NC(=O)NC1NC(=O)NC1=O (stereo not given) | 1.03 ± 0.014 | 1.09 ± 0.057 | 1.01 ± 0.03 | 1.02 ± 0.15 | 1.055 ± 0.0071
3 | CC(=O)N(c1onc(C)c1C)S(=O)(=O)c1ccc(N)cc1 | 1.02 ± 0.034 | 1.05 ± 0.19 | 0.935 ± 0.06 | 0.933 ± 0.0014 | 0.985 ± 0.021
4 | CN1CCN2c3ccccc3Cc3ccccc3C2C1 (stereo not given) | 1.03 ± 0.053 | 1.08 ± 0.071 | 1.07 ± 0.021 | 1.04 ± 0.083 | 1.08 ± 0.071
5 | Cc1cc(NC(=O)C2=C(O)c3ccccc3S(=O)(=O)N2C)no1 | 1.04 ± 0.064 | 0.88 ± 0.036 | 1.004 ± 0.0085 | 0.945 ± 0.15 | 0.993 ± 0.18
6 | O=C(c1ccc(OCCN2CCCCC2)cc1)c1c(-c2ccc(O)cc2)sc2cc(O)ccc12 | 0.933 | 1.01 ± 0.1 | 0.938 ± 0.066 | 0.879 ± 0.0042 | 0.926 ± 0.078
7 | C[C@](N)(Cc1ccc(O)c(O)c1)C(=O)O | 0.981 ± 0.098 | 0.996 ± 0.062 | 1.03 ± 0.028 | 1.04 ± 0.087 | 1.03 ± 0.12
8 | CN(C)CCCN1c2ccccc2Sc2ccc(Cl)cc21 | 1.02 ± 0.054 | 0.957 ± 0.047 | 1.09 ± 0.14 | 0.928 ± 0.12 | 0.821 ± 0.13
9 | O=C(CCCCC(=O)Nc1c(I)cc(I)c(C(=O)O)c1I)Nc1c(I)cc(I)c(C(=O)O)c1I | 1.05 | 1.08 ± 0.16 | 1.01 ± 0.03 | 1.05 ± 0.028 | 1.06 ± 0.021
10 | Cc1ccc(S(=O)(=O)NC(=O)NN2CC3CCCC3C2)cc1 (stereo not given) | 0.95 ± 0.063 | 0.999 ± 0.044 | 0.974 ± 0.052 | 1.07 ± 0.071 | 0.9645 ± 0.0035
11 | Cc1cc(O)c(C=O)c(O)c1C(=O)O | 0.939 ± 0.14 | 0.939 ± 0.064 | 0.957 ± 0.035 | 1.09 ± 0.14 | 0.9475 ± 0.0035
12 | CC(C)=CC1C(C(=O)O)C1(C)C (stereo not given) | 1 ± 0.037 | 0.98 ± 0.057 | 0.977 ± 0.047 | 0.897 ± 0.065 | 1.02 ± 0.058
13 | CN(C)C(=N)NC(=N)N | 0.966 ± 0.076 | 1.003 ± 0.0099 | 1.01 ± 0.025 | 1.03 ± 0.13 | 1 ± 0.054
14 | C[C@H]1[C@H](C)CC[C@]2(C(=O)O)CC[C@]3(C)C(=CC[C@@H]4[C@@]5(C)C[C@@H](O)[C@H](O)[C@@](C)(CO)[C@@H]5CC[C@]43C)[C@H]12 | 1.04 ± 0.072 | 1.1 ± 0.15 | 1.1 ± 0.021 | 0.974 ± 0.093 | 1.05 ± 0.035
15 | O=C1CCC(N2C(=O)c3ccccc3C2=O)C(=O)N1 (stereo not given) | 0.939 ± 0.1 | 0.972 ± 0.04 | 0.953 ± 0.03 | 1.23 ± 0.16 | 0.887 ± 0.018
16 | CC1=C2C(O)C(=O)OC3CC4C(C)(C)C(=O)C=C[C@]4(C)C(CC1)[C@]23C (stereo not given in full) | 0.931 ± 0.015 | 0.97 ± 0.13 | 1.015 ± 0.0071 | 1.01 ± 0.14 | 1.14 ± 0.05
17 | CC(=O)OCC1=C(C(=O)O)N2C(=O)[C@@H](NC(=O)CSc3ccncc3)[C@H]2SC1 | 1.05 | 1.065 ± 0.0071 | 1.14 ± 0.14 | 0.985 ± 0.016 | 1.06 ± 0.057
18 | CC(=O)O[C@H]1CC[C@@]2(C)[C@@H](CC[C@@H]3[C@@H]2CC(=O)[C@]2(C)[C@@H]4[C@H](C[C@@H]32)O[C@]2(CC[C@@H](C)CO2)[C@H]4C)C1 | 0.907 ± 0.018 | 0.934 ± 0.047 | 0.9615 ± 0.0035 | 0.858 ± 0.038 | 0.995 ± 0.16
19 | C=C(C)[C@@H]1CC[C@]2(C(=O)O)CC[C@]3(C)[C@H](C[C@H]4OC(=O)C[C@@H](O)[C@]5(C)[C@@H]4[C@@]3(C)CC[C@H]5C(=C)C)[C@@H]12 [Chiisanogenin (12)] | 0.9945 ± 0.00071 | 1.02 ± 0.12 | 0.968 ± 0.023 | 1.11 ± 0.028 | 1.12 ± 0.028
20 | CC(C)c1c(O)ccc2c1CC[C@H]1[C@@](C)(CO)CCC[C@]21C | 1.07 ± 0.057 | 1.03 ± 0.15 | 1.1 ± 0.085 | 1.06 ± 0.19 | 1.04 ± 0.021
21 | Cc1onc(-c2ccccc2)c1C(=O)N[C@@H]1C(=O)N2[C@@H]1SC(C)(C)[C@@H]2C(=O)O | 0.978 ± 0.032 | 0.891 ± 0.1 | 0.978 ± 0.0014 | 1.21 ± 0.071 | 1.11 ± 0.028
22 | O=C(O)c1cc(O)ccc1O | 0.954 ± 0.0099 | 0.999 ± 0.059 | 1.005 ± 0.0071 | 1.04 ± 0.069 | 1.09
23 | O=S(=O)(O)c1cc(N=C=S)ccc1/C=C/c1ccc(N=C=S)cc1S(=O)(=O)O | 0.952 ± 0.046 | 0.9585 ± 0.0064 | 1.01 ± 0.03 | 0.981 ± 0.11 | 1.05 ± 0.064
24 | CC1=CC(=O)CC(C)(C)C1(O)/C=C/C(C)=C\C(=O)O (mixture of isomers) [ABSCISIC ACID (cis,trans; )] | 1.05 ± 0.021 | 1.1 ± 0.021 | 1.03 ± 0.064 | 1.08 ± 0.092 | 1.18 ± 0.13
25 | C=C1C(=O)O[C@H]2C[C@@H]1C(OC(C)=O)C/C(C)=C/CC/C(C)=C/CC[C@@]2(C)O (stereo not given in full) | 0.888 ± 0.067 | 0.999 ± 0.058 | 1.06 ± 0.014 | 0.885 ± 0.13 | 0.892 ± 0.0092
26 | NC(=O)N(CCc1ccccc1)CCc1ccccc1 [N, N-Bis(2-phenylethyl)urea] | 1.08 ± 0.085 | 1.01 ± 0.014 | 1.06 ± 0.021 | 1.03 ± 0.028 | 0.946 ± 0.077
27 | NC12CC3CC(CC(C3)C1)C2 | 0.979 ± 0.028 | 0.944 ± 0.058 | 1.04 ± 0.021 | 0.908 ± 0.34 | 1.025 ± 0.0071
28 | O=C(O)/C=C/c1ccc(O)c(O)c1 | 0.941 ± 0.046 | 1.05 ± 0.05 | 1.03 ± 0.081 | 0.983 ± 0.14 | 1.03 ± 0.035
29 | CN(C)CCOC(c1ccccc1)c1ccccc1 | 1.04 ± 0.028 | 1.06 ± 0.092 | 0.955 ± 0.013 | 1.2 | 1.19 ± 0.085
